The source of these data is PubChem BioAssay.

Active and inactive are the calls of the source.

Assay [1] can be described thus: small molecules captured by biotinylated probe aFSTL3 – biochemical, small-molecule microarray, fluorescence 635/667, stem cell growth factor project, primary screen (AID 1064).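 Also: measures binding of the biotinylated anti-FSTL3 antibody to printed compounds.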 The settings on record: higher = more signal.
A short description of assay [2]: binders from COS7 lysate, DM2A8 probe, primary screen, torsin A project, cell lysate, small-molecule microarray, fluorescence 635/667 (AID 1065). The note with it: higher = more signal, COS7 lysate expressing mutant human TOR1A.
Assay [3] is described as follows: small molecules captured by biotinylated probe aFGF2 – biochemical, small-molecule microarray, fluorescence 635/667, stem cell growth factor project, primary screen (AID 1067).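 Also: measures binding of biotinylated aFGF2 protein to printed compounds on slides; z-score merges feature fluorescence and signal-to-noise across triplicate slides.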 The note with it: higher = more signal.
The nature of assay [4]: small molecules captured by biotinylated probe aFGF10 – biochemical, small-molecule microarray, fluorescence 635/667, stem cell growth factor project, primary screen (AID 1071).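 Also: score merges 667 nm spot intensity and signal to noise from triplicate slides.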 The note with it: higher = more signal.
For assay [5], the target named is Neurogenic locus notch homolog protein 2 (Homo sapiens) (UniProt Q04721). In words: small molecules binding Notch2 protein – biochemical, small-molecule microarray, 635 nm fluorescence, stem cell growth factors, primary screen (AID 1073). The note with it: higher = more signal.
Neurogenic locus notch homolog protein 2 (Homo sapiens), sequence (Q04721 whole entry, looked up, canonical isoform): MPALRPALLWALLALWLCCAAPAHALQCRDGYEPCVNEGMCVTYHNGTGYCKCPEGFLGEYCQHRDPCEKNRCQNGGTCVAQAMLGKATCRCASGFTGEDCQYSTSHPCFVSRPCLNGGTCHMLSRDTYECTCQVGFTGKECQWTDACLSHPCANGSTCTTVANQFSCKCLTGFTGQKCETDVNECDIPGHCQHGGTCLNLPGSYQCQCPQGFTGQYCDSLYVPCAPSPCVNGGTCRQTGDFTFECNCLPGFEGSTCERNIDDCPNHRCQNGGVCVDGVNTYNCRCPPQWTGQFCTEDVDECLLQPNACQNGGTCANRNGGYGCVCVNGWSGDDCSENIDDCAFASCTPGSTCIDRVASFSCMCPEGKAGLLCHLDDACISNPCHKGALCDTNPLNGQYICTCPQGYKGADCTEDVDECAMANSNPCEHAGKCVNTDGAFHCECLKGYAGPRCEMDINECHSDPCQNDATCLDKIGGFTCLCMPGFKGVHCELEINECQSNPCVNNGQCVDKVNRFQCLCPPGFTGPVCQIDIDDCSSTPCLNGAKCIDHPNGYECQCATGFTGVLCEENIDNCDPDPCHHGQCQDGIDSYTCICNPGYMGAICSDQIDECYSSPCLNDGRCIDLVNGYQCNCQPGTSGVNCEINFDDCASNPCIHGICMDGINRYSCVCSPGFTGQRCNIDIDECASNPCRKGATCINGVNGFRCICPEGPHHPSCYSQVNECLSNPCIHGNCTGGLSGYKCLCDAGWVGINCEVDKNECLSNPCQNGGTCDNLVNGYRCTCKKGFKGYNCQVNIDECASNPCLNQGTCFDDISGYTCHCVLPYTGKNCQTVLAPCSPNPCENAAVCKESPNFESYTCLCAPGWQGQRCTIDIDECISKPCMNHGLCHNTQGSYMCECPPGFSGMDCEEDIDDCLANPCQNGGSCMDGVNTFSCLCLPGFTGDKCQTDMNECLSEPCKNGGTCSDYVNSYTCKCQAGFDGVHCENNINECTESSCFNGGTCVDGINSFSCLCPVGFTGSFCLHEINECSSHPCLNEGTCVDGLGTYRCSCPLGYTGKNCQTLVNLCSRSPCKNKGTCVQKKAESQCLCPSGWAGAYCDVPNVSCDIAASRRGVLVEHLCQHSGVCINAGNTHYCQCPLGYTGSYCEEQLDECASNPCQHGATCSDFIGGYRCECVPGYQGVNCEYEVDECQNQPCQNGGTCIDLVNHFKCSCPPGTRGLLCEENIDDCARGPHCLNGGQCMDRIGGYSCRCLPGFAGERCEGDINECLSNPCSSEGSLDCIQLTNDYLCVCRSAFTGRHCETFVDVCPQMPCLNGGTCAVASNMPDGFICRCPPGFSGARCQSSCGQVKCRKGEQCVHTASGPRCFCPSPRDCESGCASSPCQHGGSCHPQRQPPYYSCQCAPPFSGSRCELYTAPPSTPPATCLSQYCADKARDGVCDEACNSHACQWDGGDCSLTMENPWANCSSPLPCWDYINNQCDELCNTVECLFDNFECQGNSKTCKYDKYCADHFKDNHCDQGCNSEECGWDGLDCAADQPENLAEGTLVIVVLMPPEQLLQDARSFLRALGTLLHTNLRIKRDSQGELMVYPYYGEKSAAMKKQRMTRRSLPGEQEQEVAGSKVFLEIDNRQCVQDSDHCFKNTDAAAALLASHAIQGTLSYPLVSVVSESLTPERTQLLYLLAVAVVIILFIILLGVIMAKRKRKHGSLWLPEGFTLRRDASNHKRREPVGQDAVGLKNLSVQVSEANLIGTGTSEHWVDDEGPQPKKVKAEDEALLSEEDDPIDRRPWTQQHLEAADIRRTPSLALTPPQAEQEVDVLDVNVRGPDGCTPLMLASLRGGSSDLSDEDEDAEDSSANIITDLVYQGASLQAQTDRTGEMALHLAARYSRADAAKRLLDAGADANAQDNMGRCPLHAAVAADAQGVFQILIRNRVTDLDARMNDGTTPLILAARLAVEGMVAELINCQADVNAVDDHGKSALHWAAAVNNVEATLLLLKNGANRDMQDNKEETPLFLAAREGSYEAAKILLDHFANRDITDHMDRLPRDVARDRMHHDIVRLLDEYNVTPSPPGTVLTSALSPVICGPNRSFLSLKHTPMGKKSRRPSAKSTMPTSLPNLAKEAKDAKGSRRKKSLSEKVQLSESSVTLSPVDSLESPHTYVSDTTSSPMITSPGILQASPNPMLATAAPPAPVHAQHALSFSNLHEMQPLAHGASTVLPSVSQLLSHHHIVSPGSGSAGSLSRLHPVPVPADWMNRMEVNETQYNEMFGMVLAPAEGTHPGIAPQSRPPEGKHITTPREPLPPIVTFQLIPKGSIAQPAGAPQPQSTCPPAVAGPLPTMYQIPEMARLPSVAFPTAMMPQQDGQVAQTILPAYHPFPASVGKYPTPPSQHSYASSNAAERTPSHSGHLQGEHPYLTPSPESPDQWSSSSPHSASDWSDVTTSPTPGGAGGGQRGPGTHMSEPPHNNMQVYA
Assay [6] has as its target Pro-neuregulin-1, membrane-bound isoform (Homo sapiens) (UniProt Q02297). As to the kind of experiment: small molecules binding neuregulin-1 protein – biochemical, small-molecule microarray, fluorescence 635/667, psychiatric disease protein project, primary screen (AID 1075).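 Also: score combines 667 nm spot fluorescence with signal to noise.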 The settings on record: NRG1 binding, 635 nm fluorescence, higher = more signal.
Assay [7] concerns Neuregulin-1 EGF-like domain. As to the kind of experiment: small molecules binding NRG1 EGF domain – biochemical, small-molecule microarray, 635 nm fluorescence, primary screen (AID 1081).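 Also: binding of the protein to compounds printed on small-molecule microarray slides.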 The settings on record: higher = more signal.
Assay [8] is described as follows: FRG1 expression reporter modulators in myotubes – cell-based, C2C12 myotubes, firefly/Renilla luciferase, luminescence, FRG1 inhibition for FSHD, primary screen (AID 1084). The settings on record: FRG1 promoter luciferase, higher = more signal, called active from +8 up or from −8 down.
The nature of assay [9]: small molecules captured by biotinylated probe aFST – biochemical, small-molecule microarray, fluorescence 635/667, stem cell growth factor project, primary screen (AID 1086).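 Also: score merges 667 nm fluorescence with signal-to-noise of each printed compound spot.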 The note with it: higher = more signal.
Assay [10] can be described thus: binders of probe aHhip on microarray, primary screen, stem cell growth factor project, biochemical, small-molecule microarray, fluorescence 635/667 (AID 1087).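 Also: score merges spot fluorescence at 667nm with spot signal to noise ratio.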 The settings on record: higher = more signal.
Assay [11] deals with PRMT1 (protein arginine N-methyltransferase 1). In words: small molecules binding arginine methyltransferase PRMT1 – biochemical, small-molecule microarray, 635 nm fluorescence, primary screen (AID 1088).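 Also: binding of Prmt1 protein to compounds spotted on small-molecule microarray slides.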 The note with it: higher = more signal.
Assay [12] in a line: growth effects on S. cerevisiae YJM789 – YJM789 clinical isolate, OD600, 24 h, basal, primary screen (AID 1089).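 Also: growth of clinical yeast isolate S. cerevisiae YJM 789 seeded 1000 cells per well; test concentration not given here.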 The settings on record: higher = more signal, called active from +8 up or from −8 down.
Assay [13] can be described thus: S. pombe growth modifiers, basal conditions – strain 972, OD600, 24 h, no modulator, primary screen (AID 1090).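 Also: basal condition with compound alone and no growth modifier present; test concentration not given here.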 The settings on record: S. pombe 972 growth, higher = more signal, called active from +8 up or from −8 down.
Assay [14] is described as follows: budding yeast growth modifiers under rapamycin – strain BY4716, OD600, 96 h, primary screen (AID 1091). Also: test concentration not given here. The settings on record: S. cerevisiae BY4716 + rapamycin, higher = more signal, called active from +8 up or from −8 down.
Assay [15] addresses Torsin-1A-interacting protein 2 (Homo sapiens) (UniProt Q8NFQ8). In words: small molecules binding lysate-expressed LULL1 – cell lysate, human LULL1 lysate, 635/667 nm fluorescence, primary screen (AID 1092).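 Also: probe is lysate of COS7 cells overexpressing human LULL1; score merges per-feature 667 nm fluorescence with signal-to-noise.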 The settings on record: small-molecule microarray, hLULL1 lysate binding, 635 nm fluorescence; higher = more signal.
The nature of assay [16]: optical density change of DRC41 E. coli – strain DRC41, OD650, 24 h, E. coli filamentation project, primary screen (AID 1093).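 Also: MC1000 strain lacking acrAB efflux and sulA so SOS filamentation is blocked; test concentration not given here.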 The note with it: E. coli DRC41 growth, higher = more signal, called active from +8 up or from −8 down.
Assay [17] in a line: probe aLefty2 binding to arrayed compounds – biochemical, biotinylated probe, 635/667 nm fluorescence, primary screen (AID 1094).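 Also: score merges spot fluorescence near 667 nm with spot signal-to-noise ratio.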 The settings on record: small-molecule microarray, higher = more signal.
The test system of assay [18] is Noggin (protein binding on small-molecule microarray). In words: small molecules binding Noggin protein – biochemical, 635/667 nm fluorescence, primary screen (AID 1095).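 Also: score merges 667 nm feature fluorescence with signal to noise over triplicate slides.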 The note with it: 635 nm fluorescence, higher = more signal.
The target in assay [19] is Neurogenic locus notch homolog protein 3 (Homo sapiens) (UniProt Q9UM47). As to the kind of experiment: small molecules binding NOTCH3 protein – biochemical, 635/667 nm fluorescence, primary screen (AID 1096). The settings on record: small-molecule microarray, 635 nm fluorescence, higher = more signal.
Assay [20] can be described thus: probe aEGFR binding to arrayed compounds – biochemical, biotinylated probe, 635/667 nm fluorescence, primary screen (AID 1097).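 Also: probe is a biotinylated anti-EGFR antibody binding compounds printed on slides; score combines fluorescence near 667 nm and signal to noise of each spot.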 The settings on record: small-molecule microarray, higher = more signal.

Torsin-1A-interacting protein 2 (Homo sapiens), sequence (Q8NFQ8 whole entry, looked up): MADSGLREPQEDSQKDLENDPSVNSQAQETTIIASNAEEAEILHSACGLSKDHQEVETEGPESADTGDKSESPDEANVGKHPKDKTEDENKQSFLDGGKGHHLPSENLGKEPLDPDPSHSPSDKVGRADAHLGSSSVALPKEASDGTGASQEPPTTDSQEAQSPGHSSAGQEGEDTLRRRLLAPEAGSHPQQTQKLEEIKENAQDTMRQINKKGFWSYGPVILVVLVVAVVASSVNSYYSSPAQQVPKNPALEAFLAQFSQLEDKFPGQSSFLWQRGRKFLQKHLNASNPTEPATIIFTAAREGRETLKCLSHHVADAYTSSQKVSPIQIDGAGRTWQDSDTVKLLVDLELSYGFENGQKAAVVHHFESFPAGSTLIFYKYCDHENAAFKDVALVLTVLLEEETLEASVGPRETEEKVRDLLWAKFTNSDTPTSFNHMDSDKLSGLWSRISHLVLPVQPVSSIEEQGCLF
Pro-neuregulin-1, membrane-bound isoform (Homo sapiens), sequence (Q02297 whole entry, looked up, the tested form may be a part, canonical isoform): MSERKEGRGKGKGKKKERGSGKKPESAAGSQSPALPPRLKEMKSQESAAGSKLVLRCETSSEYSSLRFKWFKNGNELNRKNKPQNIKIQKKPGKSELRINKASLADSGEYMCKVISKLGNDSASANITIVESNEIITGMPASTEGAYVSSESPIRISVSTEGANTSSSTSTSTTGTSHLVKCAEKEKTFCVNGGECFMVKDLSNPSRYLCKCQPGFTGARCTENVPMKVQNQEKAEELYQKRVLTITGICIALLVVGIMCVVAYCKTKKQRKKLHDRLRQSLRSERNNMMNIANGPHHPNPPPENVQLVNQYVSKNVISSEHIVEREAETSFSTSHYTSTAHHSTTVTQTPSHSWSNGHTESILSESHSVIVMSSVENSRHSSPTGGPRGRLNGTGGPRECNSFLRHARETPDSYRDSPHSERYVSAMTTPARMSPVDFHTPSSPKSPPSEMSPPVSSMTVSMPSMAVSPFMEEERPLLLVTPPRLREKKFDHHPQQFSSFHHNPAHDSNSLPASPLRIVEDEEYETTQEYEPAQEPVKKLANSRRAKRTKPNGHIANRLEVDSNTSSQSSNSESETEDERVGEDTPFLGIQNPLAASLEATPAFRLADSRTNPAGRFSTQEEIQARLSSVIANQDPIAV

Consider `CC(C)c1ccc(NN2C(C(O)c3ccc4c(c3)OCO4)C=CC3C(=O)N(c4ccccc4)C(=O)C32)cc1` (stereo not given), for which the composite z-score was determined as 0.542 in assay [1]; 0.461 in assay [2]; 0.0899 in [3]; 0.839 in [4]; 1.34 in assay [5]; 1.82 in assay [6]. The composite z-score worked out at 1.24 in [7]; 1.07 in assay [9]; 0.103 in assay [10]; 1.21 in assay [11]; 3.5 in assay [15]; 0.304 in [17]. The composite z-score in assay [18] was 1.01; in assay [19], 1.1; in assay [20] it was -0.0845. Further, the z-score in assay [8] was 2.22 (inactive); in assay [12] it was -0.0261 (inactive); in assay [13], 0.0855 (inactive); in assay [14] it was 0.599 (inactive); in [16] it was 0.0026 (inactive).

With `CC(=O)OC[C@H]1O[C@H](CCON=C(C)CCN2CCc3nc(-c4ccccc4)c(-c4ccccc4)cc3C2)C=C[C@@H]1OC(C)=O`, the composite z-score in assay [1] is -0.195; in assay [2], 0.472; in assay [3], -0.119; in [4] it was 0.173; in assay [5] it was 0.0174; in assay [6], 0.266. Also, the composite z-score is 0.454 in assay [7]; -0.105 in [9]; 0.0749 in assay [10]; 1.25 in [11]; 1.26 in [15]; -0.0258 in assay [17]. Moreover, the composite z-score in assay [18] is 0.169; in assay [19], 0.0346; in assay [20], -0.0549. Also, the z-score is 1.23 (inactive) in assay [8]; -1.92 (inactive) in assay [12]; -0.757 (inactive) in assay [13]; -4.46 (inactive) in assay [14]; 0.901 (inactive) in assay [16].

With `O=C1[C@H]2[C@H]3[C@H](O)[C@H](O)CC(=NO[C@@H]4O[C@H](CO)[C@@H](O)[C@H](O)[C@H]4O)[C@H]3CC[C@H]2C(=O)N1Cc1ccccc1`, the composite z-score in assay [1] was -0.658; in [2] it was 0.0571; in assay [3], -0.116; in assay [4], 0.602; in assay [5], 1.4; in [6], -0.328. The composite z-score in [7] was 0.0944; in [9], 0.564; in assay [10], 0.199; in [11], 1.46; in [15], 0.903; in assay [17] it was -0.0015. The composite z-score in assay [18] is 1.02; in [19], 0.669; in [20] it was -0.0565. The z-score was 0.632 (inactive) in assay [8]; -0.509 (inactive) in assay [12]; -0.468 (inactive) in assay [13]; -0.987 (inactive) in assay [14]; -0.61 (inactive) in [16].

`C[C@H](c1ccccc1)N1C(=O)[C@H]2[C@H]3[C@H](O)[C@H](O)CC(=O)[C@@H]3CC[C@H]2C1=O`: the composite z-score was -0.019 in [1]; 0.242 in assay [2]; -0.0675 in assay [3]; 0.341 in assay [4]; 0.433 in assay [5]; -0.117 in assay [6]. Further, the composite z-score in assay [7] is 0.263; in assay [9], 0.0924; in assay [10], 0.0274; in [11], 0.27; in assay [15] it was 0.685; in [17] it was -0.226. Further, the composite z-score in assay [18] is 0.245; in [19] it was 0.419; in assay [20], 0.221. Further, the z-score in assay [8] was -0.243 (inactive); in assay [12], -0.228 (inactive); in [13], -0.522 (inactive); in [14], -0.478 (inactive); in assay [16] it was -0.417 (inactive).

`COc1ccc(O[C@H]2C=C[C@@H](c3ccccc3)O[C@@H]2COC(=O)CCC(C)=NOC[C@@H](C)[C@H](OCc2ccccc2)C(C)C)cc1`: the composite z-score in assay [1] is -0.404; in [2], -0.48; in assay [3] it was -0.171; in [4], -0.14; in assay [5], -1.1; in assay [6] it was -1.09. Also, the composite z-score in assay [7] is -1.02; in [9], -0.504; in assay [10] it was -0.184; in assay [11], -0.548; in [15], -0.694; in [17], -0.261. The composite z-score in assay [18] is -0.37; in assay [19] it was -1.03; in assay [20], -0.219. Besides, the z-score in assay [8] was 0.696 (inactive); in assay [12], 0.122 (inactive); in assay [13], 0.329 (inactive); in assay [14], -1.18 (inactive); in assay [16], 0.17 (inactive).

`CC1CC/C=C\[C@H]2OC34C=CCN(Cn5nnc6ccccc65)C(=O)[C@H]3N(CCO)C(=O)[C@@H]4C2C(=O)O1` (stereo not given in full): the composite z-score is 0.398 in [1]; 1.96 in [2]; -0.0778 in assay [3]; -0.181 in assay [4]; -1.29 in assay [5]; 1.52 in assay [6]. Also, the composite z-score in assay [7] was 1.43; in assay [9] it was -0.655; in assay [10] it was -0.0324; in assay [11] it was 0.754; in assay [15], 3.32; in [17], -0.0819. In addition, the results for the composite z-score in assay [18], in [19] and in assay [20] were -1.08, -0.695 and -0.424, respectively. Also, the z-score in assay [8] was -0.203 (inactive); in [12], -1.71 (inactive); in assay [13] it was -1.64 (inactive); in assay [14], -1.99 (inactive); in [16] it was 2.92 (inactive).

Turning to `CCOC(=O)NN=C1C[C@@H](O)[C@@H](O)[C@@H]2[C@@H]3C(=O)N(C[C@@H]4CCCO4)C(=O)[C@@H]3CC[C@@H]12`, the composite z-score in [1] is -0.216; in [2] it was 0.0306; in [3] it was -0.0786; in [4] it was 0.454; in assay [5] it was 0.453; in assay [6], 0.121. Further, the composite z-score was 0.69 in assay [7]; 0.0701 in assay [9]; -0.0994 in assay [10]; 0.0939 in assay [11]; 0.375 in assay [15]; -0.0458 in assay [17]. For the same compound, the composite z-score in assay [18] is 0.642; in assay [19], 0.697; in assay [20], -0.0681. The z-score in [8] is 0.52 (inactive); in [12], 0.822 (inactive); in assay [13], -0.408 (inactive); in assay [14] it was 0.256 (inactive); in [16], 0.757 (inactive).

Take `COCCOC(=O)N1C(=O)[C@@]2(c3cc(C#CCNC(N)=O)ccc31)[C@H](c1ccc(O)cc1)N1[C@H](c3ccccc3)[C@H](c3ccccc3)OC(=O)[C@H]1[C@@H]2C(=O)N1CCCCCCC1`: the composite z-score in [1] is 0.282; in assay [2], 0.384; in assay [3], -0.0022; in assay [4], 0.646; in assay [5], 1.1; in assay [6], 0.523. Also, the composite z-score in assay [7] was 1.07; in [9], 1.2; in assay [10] it was -0.0491; in assay [11], 1.55; in [15] it was 0.859; in [17] it was 0.354. The composite z-score came out at 1.28 in assay [18], 1.08 in assay [19] and 0.0396 in assay [20]. Further, the z-score in assay [8] is -0.199 (inactive); in [12], 1.2 (inactive); in assay [13] it was 0.159 (inactive); in assay [14], 1.27 (inactive); in [16] it was 0.576 (inactive).

As for `CO[C@@H]1COC(=O)CC=C[C@@H](C)[C@@H]2C=C[C@H](O)[C@@H](COC(=O)[C@H](C)NC(=O)CC=C[C@H]1C)O2`, the composite z-score in assay [1] was -0.556; in [2], 0.977; in [3], -0.15; in assay [4], 0.321; in [5] it was 0.268; in assay [6], -0.497. Moreover, the composite z-score in assay [7] is 0.849; in assay [9], 0.277; in [10] it was 0.351; in assay [11] it was 1.54; in assay [15] it was -0.75; in assay [17] it was -0.212. Besides, the composite z-score in [18] was 1.42; in assay [19] it was 0.868; in assay [20], 0.0231. For the same compound, the z-score in assay [8] is 0.361 (inactive); in [12] it was -0.653 (inactive); in assay [13], -0.465 (inactive); in [14] it was -1.36 (inactive); in assay [16] it was 0.0967 (inactive).
